In PubChem BioAssay AID488862 (Broad Institute, 2010):
Among all 340,000 compounds or so, about 1,200 (0.35%) were called active. The entries come from a sample that favours actives as a whole. Values without a mark were called inactive. No stated cut-off is given here; in the data, active means inhibition above about 52%; inactive means the rest.

assay: inhibition of PrP 5' UTR reporter expression (AID 488862); conditions: cell-based PrP 5' UTR mRNA reporter, plate reader; stronger effect = higher value; concentration not given here; further: 0 = median of the neutral control wells

SMILES	inhibition
O=S(=O)(Nc1ccc2nc(N3CCOCC3)sc2c1)c1ccccc1	-104%
Cc1ccc(-c2cc(C(=O)NCc3cn(C)nc3C)c3cc(Br)ccc3n2)cc1	-28.8%
O=C(CSCc1ccccc1)N1CCc2ccccc21	-80.4%
CCOC(=O)N1CCC(N2Cc3cccc(C(=O)Nc4c(C)cccc4CC)c3C2=O)CC1	-4.9%
CS(=O)(=O)N1CCN(C(=O)c2cc3ccccc3oc2=O)CC1	-9.85%
OCC1(Cc2ccccc2)CCN(Cc2cc3ccccc3o2)CC1	74.7% (active)
CCOCCCNC(=O)C(=O)NCCCOCC	-28.8%
Cn1c(Nc2ccccc2)cc(=O)n(C)c1=O	-38.1%
c1ccc(-n2ncc(-c3nn[nH]n3)n2)cc1	-12.7%
O=C(Nc1ccc(N2CCN(C(=O)C3CC3)CC2)cc1)c1cccs1	-16.9%
COc1ccc(C(=O)COC(=O)C(O)c2ccccc2)c(OC)c1 (stereo unspecified)	-34.1%
COc1ccccc1-c1nnc2n1N=C(c1ccc(OC(F)F)c(OCC3CC3)c1)CS2	-3.8%
C[N+](C)(C)CCOP(=O)([O-])OC[C@H](O)CO	-9.94%
CSc1nnc2ccc(-c3ccc(C)cc3)nn12	0.671%
COc1ccc(CCNC(=O)C2CCCN2C(=O)Nc2ccccc2)cc1OC (stereo unspecified)	-48%
CC(C)C(C)NC(=O)COc1nc2ccccc2nc1N(C)C1CCCCC1 (stereo unspecified)	-28.4%
CC[n+]1c(C)n(-c2ccccc2)c2ccc(NC(C)=O)cc21	-45%
COc1ccc(C(=O)/C=C/Nc2ccccn2)cc1	66% (active)
COc1ccc(Nc2ncnc3ccc(Br)cc23)c(OC)c1	72.3% (active)
Cc1nc(N=C(N)N)nc2c(C)cccc12	-22.8%
CC1=NCCN1S(=O)(=O)c1cccc([N+](=O)[O-])c1	-44.4%
COc1ccc(OC)c(S(=O)(=O)Nc2cccc(-c3ccc4nncn4n3)c2)c1	-13.4%
O=C(NCCCN1CCOCC1)c1ccccc1NS(=O)(=O)c1ccc(Br)cc1	-22.1%
COc1ccc(S(=O)(=O)Nc2ccc3oc(C)c(C(C)=O)c3c2)cc1	-20.1%

SMILES	inhibition
Cc1noc(C)c1COC(=O)Cn1c(C)nc2ccccc21	-15.5%
Cc1cccc(OCC(=O)NCC(=O)N/N=C/c2ccc(N(C)C)cc2)c1	-13.2%
COc1cc(SC)ccc1C(=O)Nc1nc(C)cs1	87% (active)
Cc1ccc(Cc2cnc(N)s2)o1	-14.5%
Brc1ccc2ncnc(NCc3cccnc3)c2c1	12.1%
Cc1nc2c(-c3ccc(F)cc3)c(C)nn2c(C)c1CCC(=O)N1CCN(c2ccccn2)CC1	4.39%
CC1CCCCN1CCCNc1ccc(C(CC(N)=O)NC(=O)c2ccccc2)cc1[N+](=O)[O-] (stereo unspecified)	-27.6%
O=[N+]([O-])c1ccc(NC(=S)N2CCN(c3ccccn3)CC2)cc1	-31.5%
CCC(C)Cn1c(O)cc2nn(-c3nc4ccccc4s3)c(=O)c-2c1C (stereo unspecified)	92.2% (active)
Cc1cc(NC(=O)Nc2ccc(Cl)cc2)n(-c2ccccc2)n1	-39.6%
COc1cc(OC)cc(C(=O)N[C@H](C(=O)Nc2nc3ccccc3[nH]2)C(C)C)c1	67.8% (active)
Cc1ccc(-n2c(-c3ccc(Cl)cc3)n[nH]c2=S)cc1	-0.525%
CC(=O)Nc1ccc(C(=O)Nc2cc(S(=O)(=O)N3CCOCC3)ccc2N2CCOCC2)cc1	2.41%
CN(C)C(=S)N=c1ssc(=S)n1Cc1ccco1	13.6%
CCOc1ccc(Br)cc1S(=O)(=O)Nc1ccc(S(=O)(=O)Nc2cc(C)on2)cc1	-17.7%
Cc1nn2cc(-c3ccc(Cl)cc3)cnc2c1Br	-42%
COc1ccc(N(C(=O)c2ccc(C)cc2)S(=O)(=O)c2cccs2)cc1	-6.19%
O=C(COC(=O)C1CCCCC1)Nc1ccc([N+](=O)[O-])cc1	5.99%
COc1ccc(OC)c(Cc2cnc3nc(N)nc(N)c3c2C)c1	65.3% (active)
N#C/C=C\Oc1ccc(Cl)cc1N	-13%
COc1ccc(OC)c(-c2csc(-c3cccs3)n2)c1	4.49%
COc1ccc(-n2c(Cc3cccn3C)nnc2SCC(=O)Nc2cc(C)cc(C)c2)cc1	6.37%
COc1ccc(C(=O)C2CCCN(C(=O)c3cnsn3)C2)c(C)c1 (stereo unspecified)	-10.1%
CN(C)c1ccc(CNC(=O)CN2C(=O)COc3ccc(S(=O)(=O)N4CCCC4)cc32)cc1	-1.62%

SMILES	inhibition
NC(=O)c1ccc(NC(=O)COC(=O)c2ccc([N+](=O)[O-])cc2)cc1	61.8% (active)
CC1=C(C)CC(C(=O)NNC(=O)c2ccccc2O)C(C(=O)O)C1 (stereo unspecified)	-11.4%
C/C(=N\NC(=O)c1ccc2ccccc2c1)c1cccnc1	-12.7%
O=C(CSc1ncnc2sccc12)NC1CCS(=O)(=O)C1 (stereo unspecified)	-11.1%
O=C1/C(=C\c2ccc([N+](=O)[O-])cc2)CS(=O)(=O)C/C1=C/c1ccc([N+](=O)[O-])cc1	71.1% (active)
C/C(=C(\C#N)C(=O)NCCCN1CCOCC1)N(C)C	-31.6%
COc1ccc(NS(=O)(=O)c2ccc(N3CCOCC3)c(NC(=O)/C=C/C(=O)O)c2)cc1	-1.46%
O=[N+]([O-])c1ccc(C=NN=Cc2ccc([N+](=O)[O-])cc2)cc1	-32.5%
COc1ccc(S(=O)(=O)Nc2cc(C)on2)cc1NC(C)=O	-6.37%
Cc1ccc(S(=O)(=O)N(C)CC(=O)N2CCc3ccccc32)cc1	-9.45%
CSc1nc(N(C)NC(=O)c2cccc(C)c2)c2ccccc2n1	30.9%
COc1ccc(C(=O)OCC(=O)c2cc(C)n(CC3CCCO3)c2C)cc1[N+](=O)[O-] (stereo unspecified)	-11.7%
CN(c1ccc2nc3ccccc3c(=O)n2n1)C1CCCCC1	78.1% (active)
COCCNc1cc(-c2ccccc2)nc2cc(-c3cccc(F)c3)nn12	59.6% (active)
COC(=O)Cc1[nH]n(-c2nc3ccccc3s2)c(=O)c1C(C)=Nc1ccc(OC)cc1	80.1% (active)
COC(=O)C(C)Sc1ccc2nnc(-c3cccc(F)c3)n2n1 (stereo unspecified)	-8.06%
O=C(C(=O)N1CCc2ccccc2C1)c1c[nH]c2ccccc12	-13.2%
O=C(Nc1ccc2c(c1)OCCO2)C1CCCC1	56.5% (active)
CSc1nc(-c2ccccc2)nc(C(Cl)Cl)n1	86.3% (active)
C=CCn1c(C)cc(C2=NNC(=NCC)SC2)c1C	93.9% (active)
CC1O[C@@H](OC2C(O)C(C)O[C@H](OC(=O)[C@]34CCC(C)(C)C[C@H]3C3=CCC5[C@@]6(C)CC(O)C(O[C@@H]7OC(CO)C(O)[C@@H](O)[C@@H]7O)[C@@](C)(C(=O)O)C6CC[C@@]5(C)[C@]3(CO)CC4)C2O[C@H]2OC(C)[C@@H](O[C@@H]3OCC(O[C@@H]4OC(CO)C(O)[C@H](O)C4O)[C@@H](O)[C@@H]3O)[C@H](O)C2O)C(O)C(O)C1O (stereo partly specified)	-19.6%
COc1ccc(OC)c(NC(=O)c2sc3nc(C)cc(C)c3c2N)c1	-9.33%
CCOCCN(C=O)c1cccc(OC)c1	-5.07%
